# Results as given in article PMC12136788.
# Positions count from the first letter of the chain named. Over roughly 24,000 sequences, “enrichment r” has its median near 0.99; the highest 2% begin near 3.7. The sample holds the highest values, similar sequences and a random draw of the others, so the mix is not that of the screen.
# T1: UNK ZnF1-3 (human, UniProt Q9C0B0 31-174)
# T1 sequence: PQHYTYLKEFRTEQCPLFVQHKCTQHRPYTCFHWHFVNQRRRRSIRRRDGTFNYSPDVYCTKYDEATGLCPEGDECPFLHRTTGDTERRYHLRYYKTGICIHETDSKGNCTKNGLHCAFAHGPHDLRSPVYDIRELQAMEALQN
# B1: chr14:79828021:79828022:+_ENSMUSG00000043881_ENSMUST00000061222|mus_mus|motif|central (ssRNA)
# RNA: GGGAGUUCUACAGUCCGACGAUCAGGAUCAUAGCAGAGCAUGCGCUUACUGUUGACAGCGUAAAGAUAAUUCUGAACCACGGUUAGUUCAAAUGAAUAAAAGGAAUGUGGUACAGGAGCCACCAAUGCCCAUUGGUUCCUCUGCAACAGAGGAUUGAGCAUCA
# B2: chr4:21667751:21667752:+_ENSMUSG00000028252_ENSMUST00000108240|mus_mus|motif|central (ssRNA)
# RNA: GGGAGUUCUACAGUCCGACGAUCUUCUAGUAUAUGAUUCAUCCUGUAAGGAAAUUCCUUUGGAAAAGCAUAUGAAAAUCGGGUUUUUAAUACAGAAGUAGUAGCAGCAAUCAAUCUUGUAUUUGAGACAACACCAAAUUCCUCCAACAGAGGAUUGAGCAUCA
# B3: chr1:154935262:154935263:-_ENSG00000160691_ENST00000448116|hu_hu|FALSE|FALSE (ssRNA)
# RNA: GGGAGUUCUACAGUCCGACGAUCAUUUUGUGCUCAAGAAUAAGCAAUGGAAAAGAAAAUAGGAAAGUAAGUCUACAGCCCUAAAAUAUAUGCAUAUAAAACUUUAAAAGAAUGCAGUUCCAACUCUACAGAUGGUAUGUGGGGCAACAGAGGAUUGAGCAUCA
# B4: chr3:49547525:49547526:-_ENSMUSG00000037892_ENSMUST00000035931|mus_hu|FALSE|FALSE (ssRNA)
# RNA: GGGAGUUCUACAGUCCGACGAUCGUUCUUAUACUAAAAAUAAAAGCAAAAAUAUGAGAUCAUGCACUGGAGACAAAAGCUAAAAAUGAAUAGUUAUAACAAAGAAAGACAAUAUUCCAAAAGAUUAAAAUGUUCAAGUAUUGUCAACAGAGGAUUGAGCAUCA
# B5: chr1:163112212:163112213:-_ENSG00000143248_ENST00000313961|hu_hu|hu_hu_hu_mus_False|1_18 (ssRNA)
# RNA: GGGAGUUCUACAGUCCGACGAUCUUUUAUUAUCAGUAAGAGUGAGUUACAUACUAGGCAAAGUAUUGGAUACAAUAAUCAGGAAACAAACACUAUUGGUCCAGAAUUUAAAACUUUUGGGAUAAAUUGCUGGCACAGGAUUUACAACAGAGGAUUGAGCAUCA
# B6: chr9:90322654:90322655:+_ENSG00000196730_ENST00000408954|hu_hu|FALSE|FALSE (ssRNA)
# RNA: GGGAGUUCUACAGUCCGACGAUCAAAGAAAAGCGUAUAAGAAAUACACAUUUUGGAUAAAUAUGCACUUUUCUUUUUUAAAGGACAAUCAAUAUAGUAGUUAAAAAAAAUGUCAUUGAAAAGUUAGGAAUUCCAGCAAAAUUACAACAGAGGAUUGAGCAUCA
# B7: chr11:87794696:87794697:-_ENSMUSG00000020483_ENSMUST00000020775|mus_hu|motif|central (ssRNA)
# RNA: GGGAGUUCUACAGUCCGACGAUCGCCUUUUAUUUUGUAUAGGGAAAGAAAGAGAAAAGGGAGAGGUGGGAGAGAUUUCCGGGUGCAAUACAACCAAAAAAUAUUUUUAAAGUCUUGAAAAAUAAACAUAAAGCAGCCUUCUUCCAACAGAGGAUUGAGCAUCA
# B8: chr3:49547525:49547526:-_ENSMUSG00000037892_ENSMUST00000035931|mus_hu|motif|central (ssRNA)
# RNA: B4 RNA with U80G, A81G
# B9: chr20:5919097:5919098:-_ENSG00000089195_ENST00000203001|hu_hu|FALSE|FALSE (ssRNA)
# RNA: GGGAGUUCUACAGUCCGACGAUCGUUCUUAUUCUUGGGAUAUGAAAAAACAAGUAGUAAUGGCAUUUAAAGUUUAAUUACUAACUGUAUAAUGCCUGAGAACAAAAUUCAGAGCAAUUCUCAAAAGGGUUAAGAGUCAGACUCCAACAGAGGAUUGAGCAUCA
# B10: chr1:154935262:154935263:-_ENSG00000160691_ENST00000448116|hu_hu|motif|central (ssRNA)
# RNA: B3 RNA with U81G, A82G
# B11: chr3:49547525:49547526:-_ENSMUSG00000037892_ENSMUST00000035931|mus_mus|motif|central (ssRNA)
# RNA: GGGAGUUCUACAGUCCGACGAUCGUUCAUAUGCUAAAAAUACAAGCAAAACUGUGAUAGCAUGCACAAGAGACAAAAGCGGAAGGUGAAUAAUUAUAGCCAAAAAAAGAGAGACAAUGCAGUCGAUACAAAUGUUCAAGUAUGCAACAGAGGAUUGAGCAUCA
# B12: chr5:145543945:145543946:-_ENSG00000133706_ENST00000545646|hu_hu|hu_hu_hu_mus_True|58_98 (ssRNA)
# RNA: GGGAGUUCUACAGUCCGACGAUCCUGAACGGCCAGUGGCGGGAAAUAAUCAAGCCAGUGCUCUGCUUCAGAAAACUUUACUAUCUCGUCAUCAGAGAGCCCAAGGGAUUUCAUAAUGUCCCACUGGUACUUAGAAGAUCCUGCCAACAGAGGAUUGAGCAUCA
# B13: chrX:20248820:20248821:+_ENSMUSG00000001924_ENSMUST00000001989|mus_mus|mus_mus_mus_hu_True|78_78 (ssRNA)
# RNA: GGGAGUUCUACAGUCCGACGAUCGGCGAAGUCCGUCACCACAAAGUCAGGUUCUGCCAGUGAUGCUACCAAGGAUUUAAAGCUAAUCUUCUUAGGUACUUUGACCUGACUGACGAUGCCUCCACGGAUGUAGUCGGAGAAGUUCAACAGAGGAUUGAGCAUCA
# B14: chr1:66480114:66480115:+_ENSMUSG00000015222_ENSMUST00000024639|mus_hu|mus_mus_mus_hu_True|28_28 (ssRNA)
# RNA: GGGAGUUCUACAGUCCGACGAUCUGGCCUGUGGCGGAUGUUCUUCAGAGAGCCACAUUUGGAUGUCACAUGGCUUAGGUCUAUUUUCUUGGUAACAAUUUGUACCUGACCCCCCUUAGGCUGGUAUUUGAUGUUGUCUGUUGACAACAGAGGAUUGAGCAUCA
# B15: chrX:100668055:100668056:+_ENSG00000126945_ENST00000316594|hu_mus|FALSE|FALSE (ssRNA)
# RNA: GGGAGUUCUACAGUCCGACGAUCGAGCUCUACAUAGCUAUGAUCAUAAGCUCCUCCACUUGUCCCUGCGGUAGAAUUCAAGAAGAGCUCCACAUAUCUGUGUUGCAUAUUUGCUUUAUCUUUUGCCAUAGCUGCCACAGCGUCCAACAGAGGAUUGAGCAUCA
# B16: chr12:118471567:118471568:-_ENSG00000176871_ENST00000315436|hu_hu|motif|central (ssRNA)
# RNA: GGGAGUUCUACAGUCCGACGAUCGCACUUGGCCAACAUCGAAGCAACUCUGACCACAGCAGGAGAGAACUUGAACCAAUGCGGCCACUGCAUCAGAAACACAAGGAUAGGUACUAGGCAGAAGCCAUCGUUCCCAGCGGAGGGCAACAGAGGAUUGAGCAUCA
# B17: chr5:128448638:128448639:+_ENSG00000066583_ENST00000173527|hu_mus|hu_hu_hu_mus_False|18_48 (ssRNA)
# RNA: GGGAGUUCUACAGUCCGACGAUCGGCACUCGCCUUAAUUAGGUUCUGAAUUUCCUUGAACUUCGGGUGGUCUUUGUCAGCCACCAGCUGAAGCAGAACAGCCUCACUAGUGGUCACUAUGAUCCCGGUGCGGGCAAGACGCUCCAACAGAGGAUUGAGCAUCA
# B18: chr1:157160411:157160412:-_ENSMUSG00000026469_ENSMUST00000027741|mus_mus|FALSE|FALSE (ssRNA)
# RNA: GGGAGUUCUACAGUCCGACGAUCGAAUUCAAUCAGAAGAAAGCCACCCCGAUAGAUUCUUAUCAAGGGCCAUACAGUUCUAUCUGUUUCAAGUUUAAAUACAGCUGCAAACACAAGGGUAAUAUUCAGCACAAUGAAUAUUCCCAACAGAGGAUUGAGCAUCA
# B19: chr16:68260615:68260616:+_ENSG00000072736_ENST00000346183|hu_hu|FALSE|FALSE (ssRNA)
# RNA: GGGAGUUCUACAGUCCGACGAUCGAAACAAGAGAGCCUGCUGCAUUCACACUCAAAGCACCCAUCAUAUAAAAGUAUCCUAGUUAAAUAUAAAAAGCAAAGUUCAUUUCCCCAAAGCUCAAACAGCCUAUGCUGCUCCUGUUCCAACAGAGGAUUGAGCAUCA
# B20: chr1:157160411:157160412:-_ENSMUSG00000026469_ENSMUST00000027741|mus_mus|motif|central (ssRNA)
# RNA: B18 RNA with U80G, A81G
# B21: chr15:103023242:103023243:-_ENSMUSG00000009575_ENSMUST00000118152|mus_mus|FALSE|FALSE (ssRNA)
# RNA: GGGAGUUCUACAGUCCGACGAUCAACUAGCAGCAUUGAUGAGGGGUUAAGGGAUUGGGGACAGAAACUCACCAAGGUCACUAAGUACUUCCAAACUUGGAAGUAGCUCAGUGAGGGCUAAAAAAACUUCGACUGAAGGUAUCCCAACAGAGGAUUGAGCAUCA
# B22: chr5:145543945:145543946:-_ENSG00000133706_ENST00000545646|hu_hu|hu_hu_hu_mus_True|48_48 (ssRNA)
# RNA: B12 RNA with C39U, U78C, C84G, G87U, G96C
# B23: chr17:35975164:35975165:-_ENSMUSG00000001525_ENSMUST00000001566|mus_hu|FALSE|FALSE (ssRNA)
# RNA: GGGAGUUCUACAGUCCGACGAUCGGAAUGCGCCCCAGAGGCUGGAGCAGCGAGGUGCAAACGCGACGGCAGGAAGGUUCUGAGAGGGAGAAAGGAGAGGGGAGGGCGCGGAGGGAAAGCAGGCUGGGCGGGGCGCGCGUGCGCCAACAGAGGAUUGAGCAUCA
# B24: chr1:26230221:26230222:-_ENSG00000117632_ENST00000374291|hu_mus|FALSE|FALSE (ssRNA)
# RNA: GGGAGUUCUACAGUCCGACGAUCCUGGAUUUCCUCCAGGGAAAGGUCCUUCUUCUUUGGGGGGGAAAGGGGGAAAUCGGGGACAGAUUCUUUUGACCGAGGGCUGAGAAUCAGCUCAAAAGCCUGGCCUGAAGCGCGCUUCUCCAACAGAGGAUUGAGCAUCA
# B25: 72187872_72187992_6815_3pUTR_ENSG00000148730_ENST00000373218|human|control|control (ssRNA)
# RNA: GGGAGUUCUACAGUCCGACGAUCGAGUGUCCUCUGGGCUCUUCAAGACACCUUCUUUAAGGUUUACCCCUGGAGUAGCAGAGGGUCUCCUCACCCAGGUGGAAAGAGAUGGGCUCCAUCUGCAGAUGAAGGAAAGGCACUGGCCAACAGAGGAUUGAGCAUCA
# B26: chr14:67424093:67424094:-_ENSMUSG00000022048_ENSMUST00000022629|mus_mus|FALSE|FALSE (ssRNA)
# RNA: GGGAGUUCUACAGUCCGACGAUCGGAGACCGAGUGCAGGGGGCCCAAGAGGAAGCCCCAGGAACUGGCUGCCCACAGCAACUAUCACAGGCUCUUUAAAAAAAAAAAAAAUGGAAGAAAGGAAGUCUCAGAAUGUCCUCAGGUCAACAGAGGAUUGAGCAUCA
# B27: chr14:67424093:67424094:-_ENSMUSG00000022048_ENSMUST00000022629|mus_mus|motif|central (ssRNA)
# RNA: B26 RNA with U82G, A83G
# Molecular target: T1, UNK ZnF1-3
# Assay: nsRBNS (natural sequence RNA bind-n-seq); RBNS binding buffer (assumed for nsRBNS): 25 mM Tris pH 7.5, 150 mM KCl, 3 mM MgCl2, 0.01% Triton X-100, 500 ug/ml BSA, 20 U/ml SUPERase-In, 4 C; UNK is unkempt and MSI1 is Musashi-1; names of the RNAs are library labels; protein concentration not given here; high values mean tight binding
row,Binder,binding signal [enrichment R]
1,B1,1.02
2,B2,0.985
3,B3,3.55
4,B4,4.56
5,B5,1.27
6,B6,8.3
7,B7,3.42
8,B8,3.95
9,B9,0.585
10,B10,3.69
11,B11,1.91
12,B12,1.23
13,B13,0.842
14,B14,0.629
15,B15,1
16,B16,1.61
17,B17,0.517
18,B18,0.961
19,B19,4.02
20,B20,0.944
21,B21,1.71
22,B22,1.07
23,B23,2.69
24,B24,0.676
25,B25,1.96
26,B26,3.82
27,B27,4.34
